# Screening data (PubChem)
# ClpP mod: qHTS Assay for Activators of ClpP; ATP-dependent Clp protease proteolytic subunit (Bacillus subtilis (strain 168)), P80244; purified B. subtilis ClpP, FRET peptide cleavage, 20 min; Potency, µM (doses to about 57.5 µM), for inactives: at the top dose activity change, negative = active; 340,000 tested, 1.9% active; active = well fitted falling curve with a large enough effect; inconclusive = small, poorly fitted or top-dose-only effect; inactive = no such curve, though single readings can be large or run the other way; also: potency is read from the fitted curve at half-maximal effect; the source files actives as falling curves though it sought activators and does not explain the sign; nearly all actives have a fitted effect of over 65% in size
# Target sequence (P80244 whole entry, looked up): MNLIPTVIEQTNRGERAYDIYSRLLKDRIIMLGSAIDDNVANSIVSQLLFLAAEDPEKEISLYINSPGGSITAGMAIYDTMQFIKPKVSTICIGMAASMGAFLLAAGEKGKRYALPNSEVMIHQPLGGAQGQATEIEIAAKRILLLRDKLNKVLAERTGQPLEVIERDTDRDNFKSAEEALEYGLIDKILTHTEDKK
#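 FRET quenching reversal measured ClpP activation: 10 microg/mL B. subtilis ClpP at pH 8 with the FRET-FV decapeptide, read at 430 nm after 320 nm excitation. The 20-min minus 0-min signal was scaled between DMSO/no-enzyme wells and ADEP (5.8 microM final).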
# HEK293 tox: cytotoxicity in counter-screen for GLP-1R inverse agonists. HEK293 cAMP-luciferase reporter cells, luminescence, 24 h. Potency, µM (series often up to 38.3 µM), for inactives: at the highest dose activity change, negative = inhibition, usual class: inhibitors. 410,000 tested, 0.13% active;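 also: loss of luciferase light is scored as toxicity; potency is read from the fitted curve at half-maximal effect; % is scaled to controls: 0 for no effect and ±100 for the full control effect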
#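 Quantitative HTS format, 1536 wells, 200 cells/uL seeded. Compounds: 23 nL, 24 h, 37 °C. Detection: luciferase reagent, luminescence at 12 min RT; decreased signal taken as cytotoxic.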
# GLP1R ag: GLP-1 receptor (human) agonism. P43220. HEK293 GLP-1R CRE-luciferase, luminescence, 4-6 h; cells express a hypersensitive GLP-1R form. Potency, µM (top dose mostly 45.6 µM), without a hit: at the highest dose activation, most hits filed as activators. 380,000 tested, 0.007% active; also: potency is read from the fitted curve at half-maximal effect; % of control where 0% means no effect
# Target sequence (P43220 whole entry, looked up): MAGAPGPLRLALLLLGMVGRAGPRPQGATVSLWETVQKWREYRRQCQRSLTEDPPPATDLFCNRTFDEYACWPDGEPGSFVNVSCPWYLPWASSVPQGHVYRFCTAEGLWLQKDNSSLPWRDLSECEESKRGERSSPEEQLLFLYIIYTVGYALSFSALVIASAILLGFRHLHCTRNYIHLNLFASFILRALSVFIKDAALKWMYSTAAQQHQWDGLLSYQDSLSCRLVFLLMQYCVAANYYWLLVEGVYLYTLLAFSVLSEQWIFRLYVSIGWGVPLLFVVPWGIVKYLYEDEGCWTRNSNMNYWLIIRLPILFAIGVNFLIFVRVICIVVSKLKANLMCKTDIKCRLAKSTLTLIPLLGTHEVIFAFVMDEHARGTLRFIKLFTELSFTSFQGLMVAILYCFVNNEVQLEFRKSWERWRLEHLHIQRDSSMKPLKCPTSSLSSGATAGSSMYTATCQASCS
# D3 ag: agonists of human D3 dopamine receptor; P35462; D3R DiscoveRx beta-arrestin cells, luminescence, 90 min; max activation, %; 410,000 tested, 0.58% active; AID 652048; in the data active = max activation above about 30%; also: 0% is about no effect
#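 Agonist mode: compounds and dopamine controls were applied to plated cells for 90 min at 37 degrees C after an overnight attachment at 1500 cells/well. Luminescent read-out followed 30 - 60 minutes at room temperature with DiscoveRx detection reagent.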
# GLP-1R inv ag: GLP-1 receptor (human) inverse agonism | HEK293 GLP-1R CRE-luciferase, luminescence, 24 h; GLP-1R form is constitutively active | 410,000 tested, 1.6% active | Potency, µM (top dose mostly 38.3 µM), inactives show at the highest dose activity change, negative = inhibition, usual class: inhibitors | AID 624417; also: potency is read from the fitted curve at half-maximal effect; % is scaled to controls: 0 for no effect and ±100 for the full control effect; nearly all actives have a fitted effect of over 55% in size
#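 HEK293 cells stably co-expressing a cAMP-responsive luciferase reporter and constitutively active GLP-1R were seeded, incubated 12 h, then exposed to compounds for 24 h at 37 C. Luminescence was read 12 min after detection reagent; inverse agonists lower signal.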
# DRD3 antagonist: blocks the human D3 dopamine receptor; P35462; D3R cells, DiscoveRx beta-arrestin luminescence, antagonist mode; active compounds read low; max response, negative = inhibition, %; 360,000 tested, 2.5% active; AID 652054; in the data active = max response below about -50%; inconclusive = no clear call, values can overlap the other calls; also: % is scaled to controls: 0 for no effect and ±100 for the full control effect
#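 Cells expressing the human receptor were seeded at 1500 cells/well, incubated overnight at 37 degrees C in 5% CO2, then exposed to library compounds with dopamine controls for 90 minutes at 37 degrees C before luminescent detection.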
# Numbers without * were called inactive; ? = inconclusive; / = no result shown; [ ] = remark or other dose. Sampled rows, rich in hits. Any-hit rate of the full collection: about 5.7%. Unless noted, calls follow the shape of the dose curve; as a rule, active = well fitted curve in the direction sought with a large enough effect; inconclusive = small, poorly fitted or top-dose-only effect, or another doubt; inactive = no such curve, though single readings can be large; an effect the other way counts as inactive or inconclusive.
SMILES,ClpP mod,HEK293 tox,GLP1R ag,D3 ag,GLP-1R inv ag,DRD3 antagonist
O=C1CS/C(=C\[N+](=O)[O-])N1c1ccccc1,-2.8%,0.7%,-16.5%,-4.0,-20.5%,-70.8*
CC1CCC(C(C)C)C(OC(=O)Cn2c(-c3ccc(Cl)cc3)[n+](C)c3ccccc32)C1 (centres undefined),-7.5%,10µM*,-1.6%,-26.2,10µM*,?
Cn1c(=O)c2c(nc(SCCN3CCCCC3)n2Cc2ccc(Cl)cc2)n(C)c1=O,-2.5%,10.8%,30.0%,0.8,?,-51.3*
CCOC(=O)c1cccc(COC(=O)c2cccc(-c3nnc(-c4ccccc4)o3)c2)c1,31.6µM*,-2.0%,-1.7%,25.1,?,104.0
O=C(O)c1cc([N+](=O)[O-])cc2c1nnn2O,/,?,-0.6%,-25.3,-17.5%,-67.8*
CC(C)C[C@@H](COc1ccccc1)N1CCN(CCc2ccccc2)CCC1=O,1.9%,0.7%,11.3%,-45.0,?,?
Cc1ccc(Cc2nc3ccccc3n2C(CCc2ccccc2)c2nc3ccccc3[nH]2)cc1 (centres undefined),-1.3%,5.3%,/,-2.9,23.7%,0.2
CS(=O)(=O)c1ncc(Cl)c(C(=O)Nc2ccc3ccccc3c2)n1,/,?,-8.8%,-29.6,?,-117.1*
COCCCN1C(=O)C(CC(=O)NCCCN(C)C)CC(C(=O)N2CCCCCC2)=C1C (centres undefined),-2.3%,-13.9%,1.3%,-10.0,13.8%,-24.6
O=C(c1cc(S(=O)(=O)N2CCCC2)c[nH]1)N1CCN(c2cccc(Cl)c2)CC1,-3.3%,-18.3%,/,-24.3,?,/
C=CCNc1nc(NCc2cccc(OC)c2)c2sc(-c3ccccc3)cc2n1,20µM*,?,10.2%,4.1,?,6.6
Cc1ccc(CSc2nnc3[nH]c(=O)cc(C)n23)cc1,-6.3%,-1.2%,/,-16.7,8.8%,/
COc1ccc(/C=N/NC(=O)c2cc3c(ccc4ccccc43)o2)cc1OC,3.4%,26.7%,11.3%,0.9,0.7%,2.6
CSCCC1NC(=O)N(C(C)C(=O)Nc2cc(Cl)cc(Cl)c2)C1=O (centres undefined),1.0%,11.5%,3.3%,-14.9,11.2µM*,-7.7
CN1CCN(C(=S)NCCc2ccccc2)CC1,3.5%,3.7%,-2.2%,-15.8,-1.4%,-87.1*
CCCOc1ccc(C(=O)Nc2cc3nn(-c4ccc(CC)cc4)nc3cc2C)cc1,?,-10.1%,/,3.5,-1.0%,/
CCOc1cccc(/C(O)=C2/C(=O)C(=O)N(Cc3cccnc3)C2c2ccco2)c1 (centres undefined),-2.8%,0.7%,1.7%,-1.3,0.2%,-5.3
O=C(O)c1sccc1SCc1ccc(Cl)c(Cl)c1,-0.9%,2.6%,8.3%,5.9,0.4%,-24.1
Cc1cc(C)cc(NC(=O)Cn2nnc(C(=O)Nc3cc(C)cc(C)c3)c2N)c1,73.2%,-13.7%,-1.2%,-3.6,?,/
O=C(NNc1c2ccccc2nc2ccccc12)c1ccc(O)cc1,4.1%,1.2%,14.4%,-7.2,35.0%,-64.2*
CCOC(=O)c1c(C)[nH]c(C(=O)OC/C(O)=C(\C#N)c2nc3ccccc3[nH]2)c1C,-11.3%,-12.6%,-8.3%,-1.2,?,-52.3*
C[C@@](Cc1ccccc1)(NC(=O)CN)c1ccccc1,/,/,1.3%,/,/,/
CCc1ccc(OCC(=O)N(Cc2ccc(C)o2)C2CCS(=O)(=O)C2)cc1 (centres undefined),2.2%,-3.3%,/,-11.3,-8.3%,/
O=C(Nc1ccc2c(c1)[nH]c(=O)c1ccccc12)C(F)(F)F,20.3%,-2.8%,16.0%,0.6,43.2%,1.6
O=C(NCC(c1ccco1)N1CCCCC1)c1cccs1 (centres undefined),-4.7%,-10.7%,0.5%,-5.1,4.7%,5.2
SMILES,ClpP mod,HEK293 tox,GLP1R ag,D3 ag,GLP-1R inv ag,DRD3 antagonist
CCN(CC)CCNc1ccc(CO)c2oc3cc(Cl)ccc3c(=O)c12,1.4%,-16.4%,-3.3%,-5.2,4.47µM*,-55.6*
COc1ccc(NC(=O)c2cc(-c3ccc(F)cc3C)n[nH]2)cc1OC,-2.6%,-3.9%,19.6%,-4.2,-38.8%,-1.2
COC(=O)C1CCN(C(=O)COC(=O)Cc2c[nH]c3ccccc23)CC1,31.6µM*,60.4%,0.0%,-2.1,0.7%,-11.3
CCN(C(=O)c1cc2c(s1)-c1ccccc1OC2)c1cc(OC)ccc1OC,-26.5%,13.5%,16.2%,-11.6,?,-53.9*
c1ccc(Nc2nc(N3CCCCC3)nc(N3CCCCC3)n2)cc1,-1.7%,-13.0%,-0.9%,2.5,10µM*,17.4
CCSc1nc2c(c(=O)n(C)c(=O)n2C)n1Cc1ccc(Cl)cc1,1.3%,3.1%,0.2%,-0.8,-10.9%,0.9
C=CCC[C@@H](Cc1ccc(F)cc1)C(=O)OC[C@H](Cc1c[nH]c2ccccc12)NC(=O)[C@@H](CC=C)CC(=O)N[C@@H](CO)Cc1ccccc1,1.9%,-19.7%,-1.0%,10.8,?,9.8
COc1cc(C(=O)C(=O)N2CCC(Cc3ccccc3)CC2)cc2ccccc12,-9.4%,4.0%,/,-3.0,?,0.3
COc1ccc(-c2cc(C(C)=O)c(C)n2CCC(=O)Nc2ccc(C(F)(F)F)cc2)cc1,2.2%,-22.7%,/,2.0,-34.1%,/
CN(C)c1ccc(NC(=O)CN2C(=O)c3ccccc3Sc3ccc(C(=O)N4CCCC4)cc32)cc1,0.5%,21.0%,/,-0.4,15.2%,/
COc1ccc(CNC(=O)c2ccc3[nH]c(C)c(C)c3c2)c(OC)c1,-13.0%,3.4%,/,13.8,-13.9%,/
Nc1nc(Sc2ccc([N+](=O)[O-])c3nonc23)c2[nH]cnc2n1,-1.0%,8.91µM*,7.3%,-11.0,?,-59.8*
CC(=O)N1CC(=O)N=C1SCC(=O)Nc1nc(C)c(-c2ccccc2)s1,20µM*,2.6%[0.307 µM],25.2%,-13.6,-16.3%[0.307 µM],?
CC(Oc1ccc2c3c(c(=O)oc2c1)CCC3)C(=O)NCC1CCC(C(=O)O)CC1 (centres undefined),4.8%,-16.4%,0.4%,43.1*,12.0%,225.0
COc1ccc(/C=C(\C#N)C(=O)N2CCOCC2)cc1Br,25.1µM*,30.9%,-3.2%,0.2,107.8%,-7.9
CCC1Cc2[nH][nH]c(=O)c2C(CC)O1 (centres undefined),-3.6%,2.8%,-4.3%,-4.1,-3.2%,-25.7
O=C(O)c1ccc(/C=C/c2ccc3cccc(O)c3n2)cc1,/,-7.4%,7.3%,-0.4,72.7%,-10.9
OC1CN=C2CCCc3c2n(c2ccc(Cl)cc32)C1 (centres undefined),15.8%,19.7%,-8.3%,-14.9,?,-77.0*
